Source: PubChem BioAssay
Several values for one entry are separate records, joined by “and”; a condition that tells them apart may be missing. Equal values may be shown once. Activity calls are given as the source filed them. No rule for the calls is given here.

assay: growth inhibition, single agent and combos, cell-based, chromothripsis tumors, cisplatin or BGB combos (AID 1671450); details: HDN33 neuroblastoma cells, measured here: with BGB IC20 combination, at 0.5 µM, stronger effect = higher value;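 also: cells exposed to compound for four days; 0% = vehicle DMSO and 100% = cell killing by high DMSO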

SMILES	inhibition
O=C(O)P(=O)(O)O	-38.1%
C[C@H]1COc2c(C3(N)CC3)c(F)cc3c(=O)c(C(=O)O)cn1c23	-22.3%
Nc1nc2c(ncn2CCC(CO)CO)c(=O)[nH]1	-20.3% and -5.75%
CN(C)/N=N/c1nc[nH]c1C(N)=O	-1.18% and -51%
CC1CCc2cc(F)cc3c(=O)c(C(=O)O)cn1c23 (stereo unspecified)	18.5% and 19.1%
CCN1CCN(c2cc3c(cc2F)c(=O)c(C(=O)O)cn3C2CC2)CC1	-32.1%

same assay, conditions: HDN33 neuroblastoma cells, measured here: with cisplatin IC20 combination, at 0.5 µM, stronger effect = higher value

SMILES	inhibition
O=C(O)P(=O)(O)O	-23.4%
C[C@H]1COc2c(C3(N)CC3)c(F)cc3c(=O)c(C(=O)O)cn1c23	-3.47%
Nc1nc2c(ncn2CCC(CO)CO)c(=O)[nH]1	-28.1% and -7.91%
CN(C)/N=N/c1nc[nH]c1C(N)=O	-5.95% and -47.5%
CC1CCc2cc(F)cc3c(=O)c(C(=O)O)cn1c23 (stereo unspecified)	-0.119% and -5.91%
CCN1CCN(c2cc3c(cc2F)c(=O)c(C(=O)O)cn3C2CC2)CC1	1.88%

same assay, conditions: HDN33 neuroblastoma cells, single agent, at 5 µM, stronger effect = higher value

SMILES	inhibition
O=C(O)P(=O)(O)O	-52.1%
C[C@H]1COc2c(C3(N)CC3)c(F)cc3c(=O)c(C(=O)O)cn1c23	-13.5%
Nc1nc2c(ncn2CCC(CO)CO)c(=O)[nH]1	-23.7% and -10.4%
CN(C)/N=N/c1nc[nH]c1C(N)=O	47.2% and 2.95%
CC1CCc2cc(F)cc3c(=O)c(C(=O)O)cn1c23 (stereo unspecified)	0.699% and -7.13%
CCN1CCN(c2cc3c(cc2F)c(=O)c(C(=O)O)cn3C2CC2)CC1	-10.9%

assay: growth inhibition, single agents and combos, ICB984, cell-based, cisplatin or BGB combos, synergistic combos for chromothripsis tumors (AID 1671451); details: ICB984 medulloblastoma cells, drug combinations, BGB IC20 combo, at 0.005 µM, stronger effect = higher value;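 also: cells exposed for 96 hours before readout; 0% = vehicle DMSO and 100% = killing by high DMSO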

SMILES	inhibition
O=C(O)P(=O)(O)O	-19.7%
C[C@H]1COc2c(C3(N)CC3)c(F)cc3c(=O)c(C(=O)O)cn1c23	-21.1%
Nc1nc2c(ncn2CCC(CO)CO)c(=O)[nH]1	6.03% and -7.22%
CN(C)/N=N/c1nc[nH]c1C(N)=O	0.732% and 6.78%
CC1CCc2cc(F)cc3c(=O)c(C(=O)O)cn1c23 (stereo unspecified)	-7.37% and -18.9%
CCN1CCN(c2cc3c(cc2F)c(=O)c(C(=O)O)cn3C2CC2)CC1	-8.19%

same assay, conditions: ICB984 medulloblastoma cells, drug combinations, BGB IC40 combo, at 0.005 µM, stronger effect = higher value

SMILES	inhibition
O=C(O)P(=O)(O)O	-25.3%
C[C@H]1COc2c(C3(N)CC3)c(F)cc3c(=O)c(C(=O)O)cn1c23	4.03%
Nc1nc2c(ncn2CCC(CO)CO)c(=O)[nH]1	-30.8% and -8.59%
CN(C)/N=N/c1nc[nH]c1C(N)=O	-12.9% and -11.7%
CC1CCc2cc(F)cc3c(=O)c(C(=O)O)cn1c23 (stereo unspecified)	-12.9% and -43.9%
CCN1CCN(c2cc3c(cc2F)c(=O)c(C(=O)O)cn3C2CC2)CC1	-15.5%

same assay, conditions: ICB984 medulloblastoma cells, drug combinations, BGB IC40 combo, at 0.05 µM, stronger effect = higher value

SMILES	inhibition
O=C(O)P(=O)(O)O	-29.6%
C[C@H]1COc2c(C3(N)CC3)c(F)cc3c(=O)c(C(=O)O)cn1c23	-27.4%
Nc1nc2c(ncn2CCC(CO)CO)c(=O)[nH]1	-28.9% and 4.12%
CN(C)/N=N/c1nc[nH]c1C(N)=O	12.2% and -40.2%
CC1CCc2cc(F)cc3c(=O)c(C(=O)O)cn1c23 (stereo unspecified)	-20% and -12.5%
CCN1CCN(c2cc3c(cc2F)c(=O)c(C(=O)O)cn3C2CC2)CC1	-15.7%

same assay, conditions: ICB984 medulloblastoma cells, drug combinations, at 0.5 µM, stronger effect = higher value

SMILES	inhibition
O=C(O)P(=O)(O)O	-22.4% (inactive)
C[C@H]1COc2c(C3(N)CC3)c(F)cc3c(=O)c(C(=O)O)cn1c23	-17.9% (inactive)
Nc1nc2c(ncn2CCC(CO)CO)c(=O)[nH]1	-31.2% (inactive) and -13.2% (inactive)
CN(C)/N=N/c1nc[nH]c1C(N)=O	-9.82% (inactive) and -15.2% (inactive)
CC1CCc2cc(F)cc3c(=O)c(C(=O)O)cn1c23 (stereo unspecified)	-19.2% (inactive) and -16.4% (inactive)
CCN1CCN(c2cc3c(cc2F)c(=O)c(C(=O)O)cn3C2CC2)CC1	-30.1% (inactive)

same assay, conditions: ICB984 medulloblastoma cells, drug combinations, cisplatin combo, at 0.05 µM, stronger effect = higher value

SMILES	inhibition
O=C(O)P(=O)(O)O	-29.6%
C[C@H]1COc2c(C3(N)CC3)c(F)cc3c(=O)c(C(=O)O)cn1c23	-30.9%
Nc1nc2c(ncn2CCC(CO)CO)c(=O)[nH]1	-34.1% and 1.44%
CN(C)/N=N/c1nc[nH]c1C(N)=O	9.76% and -45.2%
CC1CCc2cc(F)cc3c(=O)c(C(=O)O)cn1c23 (stereo unspecified)	-20% and -16.9%
CCN1CCN(c2cc3c(cc2F)c(=O)c(C(=O)O)cn3C2CC2)CC1	-18.9%

same assay, conditions: ICB984 medulloblastoma cells, drug combinations, cisplatin combo, at 0.5 µM, stronger effect = higher value

SMILES	inhibition
O=C(O)P(=O)(O)O	-36.7%
C[C@H]1COc2c(C3(N)CC3)c(F)cc3c(=O)c(C(=O)O)cn1c23	-13.3%
Nc1nc2c(ncn2CCC(CO)CO)c(=O)[nH]1	-50.7% and 4.42%
CN(C)/N=N/c1nc[nH]c1C(N)=O	-14.5% and -8.2%
CC1CCc2cc(F)cc3c(=O)c(C(=O)O)cn1c23 (stereo unspecified)	-31% and -15.5%
CCN1CCN(c2cc3c(cc2F)c(=O)c(C(=O)O)cn3C2CC2)CC1	-33.6%

same assay, conditions: ICB984 medulloblastoma cells, drug combinations, cisplatin combo, at 5 µM, stronger effect = higher value

SMILES	inhibition
O=C(O)P(=O)(O)O	-14%
C[C@H]1COc2c(C3(N)CC3)c(F)cc3c(=O)c(C(=O)O)cn1c23	-41.9%
Nc1nc2c(ncn2CCC(CO)CO)c(=O)[nH]1	-20.3% and -61.9%
CN(C)/N=N/c1nc[nH]c1C(N)=O	-16% and -22.9%
CC1CCc2cc(F)cc3c(=O)c(C(=O)O)cn1c23 (stereo unspecified)	-18.9% and -31.7%
CCN1CCN(c2cc3c(cc2F)c(=O)c(C(=O)O)cn3C2CC2)CC1	5.13%

same assay, conditions: ICB984 medulloblastoma cells, drug combinations, measured here: 5 uM single agent, at 5 µM, stronger effect = higher value

SMILES	inhibition
O=C(O)P(=O)(O)O	-14.5%
C[C@H]1COc2c(C3(N)CC3)c(F)cc3c(=O)c(C(=O)O)cn1c23	-29.9%
Nc1nc2c(ncn2CCC(CO)CO)c(=O)[nH]1	6.97% and -17.4%
CN(C)/N=N/c1nc[nH]c1C(N)=O	-26.7% and -20.4%
CC1CCc2cc(F)cc3c(=O)c(C(=O)O)cn1c23 (stereo unspecified)	-15.3% and -14.5%
CCN1CCN(c2cc3c(cc2F)c(=O)c(C(=O)O)cn3C2CC2)CC1	-24%
